Test results as given in ChEMBL document CHEMBL3433997, “St. Jude Leishmania screening dataset” (2016).

Assays:
Assay type in all cases: functional
[1] = molecular target: Solute carrier family 2, facilitated glucose transporter member 1 (Homo sapiens) (UniProt P11166); test: ST_JUDE_LEISH: Cytotoxicity at 2uM final concentration against transgenic Leishmania Mexicana promastigotes LmGLUT1 that are glucose transport deficient and complemented with the human glucose transporter GLUT1. Activity is measured by DNA content using SYBR green in vitro
Chain of Solute carrier family 2, facilitated glucose transporter member 1 (Homo sapiens) (P11166 whole entry): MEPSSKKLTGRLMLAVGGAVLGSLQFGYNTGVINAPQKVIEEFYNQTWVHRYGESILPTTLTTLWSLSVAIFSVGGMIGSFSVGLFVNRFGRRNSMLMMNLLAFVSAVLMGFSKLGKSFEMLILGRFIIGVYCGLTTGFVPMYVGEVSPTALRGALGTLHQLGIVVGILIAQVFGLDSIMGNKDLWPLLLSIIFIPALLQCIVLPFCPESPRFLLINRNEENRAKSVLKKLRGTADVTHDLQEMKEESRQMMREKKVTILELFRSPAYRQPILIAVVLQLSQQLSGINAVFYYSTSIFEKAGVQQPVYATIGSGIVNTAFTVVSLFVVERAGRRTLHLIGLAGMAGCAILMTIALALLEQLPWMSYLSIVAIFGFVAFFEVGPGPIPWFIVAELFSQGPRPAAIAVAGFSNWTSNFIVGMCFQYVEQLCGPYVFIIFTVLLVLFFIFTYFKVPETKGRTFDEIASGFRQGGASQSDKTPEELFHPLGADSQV

[2] = molecular target: Hexose transporter 1 (Plasmodium falciparum) (UniProt O97467); test: ST_JUDE_LEISH: Cytotoxicity at 2uM final concentration against transgenic Leishmania Mexicana promastigotes LmPfHT that are glucose transport deficient and complemented with the Plasmodium falciparum hexose transporter. Activity is measured by DNA content using SYBR green in vitro
[3] = molecular target: Glucose transporter (Leishmania mexicana) (UniProt O61059); test: ST_JUDE_LEISH: Cytotoxicity at 2uM final concentration against transgenic Leishmania Mexicana promastigotes LmGT2 that are glucose transport deficient and complemented with the L. Mexicana glucose transporter 2. Activity is measured by DNA content using SYBR green in vitro

SMILES | inhibition [1] | inhibition [2] | inhibition [3]
Cc1ccc(S(=O)(=O)n2cc(-c3ccnc(N)c3)c3cc(Br)cnc32)cc1 | 4.4% | 4.2% | 1.4%
COc1cccc(C=Cc2nc(=O)c3ccccc3o2)c1OC | 4.18% | 0.32% | 0.45%
O=C(c1ccccc1)N1CCC[C@](CCCN2CCN(c3ccccc3O)CC2)(c2ccc(Cl)c(Cl)c2)C1 | 5.1% | 4.13% | 5.99%
Cc1cc(OCC2CCCN(c3ncc(C(=O)NC4CC4)cc3Cl)C2)ccc1F (centres undefined) | 0.51% | 1.78% | 0.81%
O=C(Nc1cccc(C(F)(F)F)c1)NC1CCN(c2ccnc3ccccc23)CC1 | 5.82% | 5.09% | 2.7%
O=c1cc(NCCCNCc2scc(I)c2I)[nH]c2ccccc12 | 4.34% | 5.49% | 4%
COc1ccc2c(c1)CC(CNC[C@H](O)c1cccc(Cl)c1)CC2 (some centres undefined) | -1.38% | 0.78% | 1%
CC(C)Cc1ccc(N2CCN(CCCCNC(=O)c3ccc(NC(=O)c4cc(C(F)(F)F)cc(C(F)(F)F)c4)cc3)CC2)cc1 | 0.41% | 1.08% | -0.64%
CC(C)Nc1cc(C(=O)N[C@@H](Cc2ccccc2)[C@H](O)CNC2CCCCC2)cc(N2CCCCS2(=O)=O)c1 | 0.23% | 3.37% | 7.2%
Cc1cccc2sc(N(CCCn3ccnc3)C(=O)C=Cc3cccs3)nc12 | 12.6% | 12.7% | 6.56%
O=C(/C=C/c1cccc(Cl)c1)N1CCC(C(O)CN2CCC3(CC2)CN(C(=O)/C=C/c2cccc(Cl)c2)c2ccccc23)CC1 (centres undefined) | 0.54% | 1.87% | 0.82%
O=C(CCc1cccnc1)Nc1ccc(-c2cccc(-c3nc4cc(F)ccc4[nH]3)c2)cc1 | 10.7% | 9.99% | 8.65%
OC(COCc1ccc(-c2ccccc2)cc1)CN1CCCCC1 (centres undefined) | 2.72% | 1.99% | 3.58%
Cc1ccc(-c2ccc3c(c2)C=C(C(=O)NC2CCN(CCNC(=O)c4cccs4)CC2)CCC3)cc1 | 8.71% | 2.81% | 2.25%
O=C(NCCCCN1CCC(c2ccc3c(c2OCc2ccncc2)CCCC3)CC1)c1ccc(NC(=O)c2ccc(Cl)cc2)cc1 | 2.33% | 2.42% | 1.29%
Cc1ccc(O)c(-c2cc(C(=O)Nc3ccc(S(=O)(=O)N4CCCCCC4)cc3)[nH]n2)c1 | -2.76% | -1.17% | -0.85%
Cc1ccccc1CNc1noc(-c2c(F)cccc2Cl)n1 | 4.28% | 5.55% | 5.34%

SMILES | inhibition [1] | inhibition [2] | inhibition [3]
Cc1nc(N2CCC(C)CC2)c2c3c(sc2n1)CCCC3 | 2.21% | 2.09% | 0.47%
COc1ccc(OCCCN2CCCCC2)cc1S(=O)(=O)c1ccc(OCc2ccc(C(F)(F)F)cc2)cc1 | 2.4% | 0.01% | 2.1%
COc1cc(NC(=O)CCCN2CCN(c3cccc(Cl)c3Cl)CC2)ccc1N1CCN(C(C)C)CC1 | -2.72% | 0.8% | -0.51%
CCCCCC(C)C(C)c1cc(O)c2c(c1)OC(C)(C)CC2(O)c1ccccn1 (centres undefined) | 1.35% | 2.79% | 3.05%
Cc1cc(N[C@@H](Cc2ccccc2)C(=O)NCCOc2ccccc2)nc(NCCc2ccccc2)n1 | 6.59% | 5.86% | 3.92%
CCOC(=O)CNC(=O)c1cc(=O)c2ccccc2o1 | 0.86% | 0.78% | 0.44%
OCCCCCCNc1ccnc2[nH]c3ccc(I)cc3c12 | 8.64% | 6.33% | 3.14%
COc1ccc(NC(=O)[C@H](Cc2ccccc2)Nc2cc(C)nc(NCC3CCCCC3)n2)cc1 | 1.62% | 2.59% | 0.65%
COc1ccc(CN(C)CCCc2ccc(NC(=O)Cc3ccc4nc(-c5ccccc5)ccc4c3)cc2)cc1OC | 19.3% | 11.1% | 6.65%
COc1cc2nccc(Nc3ccc(OCc4ccc(NC(C)=O)cc4)cc3)c2cc1OC | 5.38% | 7.36% | 2.65%
Oc1c(Br)cc2oc3c(c2c1CNCc1ccccc1)CCCC3 | -0.72% | -0.92% | -0.81%
CN1CCN(CC(=O)Nc2cccc(-c3ccc(-c4nc5cc(F)ccc5[nH]4)cc3)c2)CC1 | -1.54% | 0.97% | 3%
COc1ccc(F)cc1-c1cccc(CNC2CCN(CC3Cn4c(=O)ccc5ccc(F)c3c54)CC2)c1 (centres undefined) | 10.1% | 14.3% | 18.8%
Nc1nc(N)c2c(ccc3c2ccn3C2C=CCCC2)n1 (centres undefined) | 56.1% | 71.8% | 34.4%
CC1(C)C(=O)Nc2ccc3c(c21)CC1SC(=O)NN=C31 (centres undefined) | -0.91% | 0.11% | 0.01%
COc1ccc(Cn2c(Nc3cccc(C(F)(F)F)c3)nc3cc(C(=O)NCCN4CCCC4)cnc32)cc1Cl | 13.2% | 12.9% | 15.6%
